Results: PubChem BioAssay (NCI)
This is part of a sample that, as a whole, favours compounds with a hit. Of some 79,000 tested, about 15% had one in any assay. Calls of active or inactive are those of the source. No stated cut-off is given here; in the data, active means growth inhibition above about 70%; inactive means the rest.

Assays:
[1] = NCI Yeast Anticancer Drug Screen. Data for the rad50 strain (AID 155);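 further: 0% = growth of vehicle-only cultures of the same strain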; conditions: S. cerevisiae rad50 strain growth inhibition; at 50.0 µM; hits give high values
Summary of the method: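 Relative growth inhibition (compound vs vehicle) was measured in yeast with a defined repair-gene alteration.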

[2] = NCI Yeast Anticancer Drug Screen. Data for the sgs1 mgt1 strain (AID 161);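 further: 0% = growth of cultures given vehicle only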; conditions: S. cerevisiae sgs1 mgt1 strain, at 50.0 µM, hits give high values
Summary of the method: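 Compounds are added to genetically altered yeast, and growth is compared with cultures given vehicle alone to give percent inhibition.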

[3] = NCI Yeast Anticancer Drug Screen. Data for the cln2 rad14 strain (AID 165);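 further: 0% = growth equal to vehicle treated cultures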; conditions: S. cerevisiae cln2 rad14 strain, at 50.0 µM, hits give high values
Summary of the method: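 Yeast carrying cln2 and rad14 alterations (cell cycle control and DNA damage repair) were exposed to compounds. Growth inhibition was measured against vehicle-treated controls.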

[4] = NCI Yeast Anticancer Drug Screen. Data for the bub3 strain (AID 167); conditions: S. cerevisiae bub3 mutant strain, at 50.0 µM, hits give high values
Summary of the method: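 Screening used yeast with an engineered genetic alteration affecting cell cycle control. Compound-exposed cultures were compared with vehicle cultures, and reduced growth was taken as inhibition.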

[5] = NCI Yeast Anticancer Drug Screen. Data for the mlh1 rad18 strain (AID 175); conditions: S. cerevisiae mlh1 rad18 strain growth inhibition; at 50.0 µM; hits give high values
Summary of the method: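 Growth inhibition of the yeast strain was measured after compound exposure and expressed relative to vehicle-treated controls. The strain carries defined defects in DNA damage repair.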

Measured: growth inhibition

CO/N=C(\C(=O)OC(=NC1CCCCC1)NC1CCCCC1)c1csc(NC(c2ccccc2)(c2ccccc2)c2ccccc2)n1
inactive: [1] -5.15% | [2] -5.4% | [3] -7.8% | [4] -0.3% | [5] -6.5%

O=C(O)CCN1C(=S)CSC1=S
inactive: [1] -5.35% | [2] -38.5% | [3] 8.9% | [4] -33.9% | [5] -24.2%

O=C(O)C(CS)NC1CC(=O)N(Cc2ccccc2)C1=O (centres undefined)
inactive: [1] 1.95% | [2] 18.6% | [3] -19.3% | [4] -1.55% | [5] -8.25%

CCC1=C[C@H]2CN(CCc3c([nH]c4ccccc34)[C@@](C(=O)OC)(c3cc4c(cc3OC)N(C)[C@H]3C(C(=O)OC)=C[C@]5(CC)C=CCN6CC[C@]43[C@@H]65)C2)C1
inactive: [1] -14.7% | [2] -4.75% | [3] -13.5% | [4] -0.8% | [5] -18.9%

N#Cc1cccc(N2C(=O)C3C4C=CC(C3C2=O)C2C(=O)N(c3cccc(C#N)c3)C(=O)C42)c1 (centres undefined)
inactive: [1] -8.5% | [2] -6.25% | [3] 26.6% | [4] -0.35% | [5] -18.4%

CCC(CO)c1ccccc1 (centres undefined)
inactive: [1] -3.6% | [2] -3.1% | [3] -25.4% | [4] -3.1% | [5] -12.1%

O=C(O)C1=CC(c2ccccc2O)=NCCN1
inactive: [1] -20.8% | [2] 0.7% | [3] -34.6% | [4] -4.1% | [5] 3.6%

COC(=O)C1=C(C)N(NC(=O)Nc2ccccc2)C2(N)N(NC(=O)Nc3ccccc3)C(C)=C(C(=O)OC)C12C(=O)OC (centres undefined)
inactive: [1] -8.9% | [2] 3.55% | [3] 2.2% | [4] 15.2% | [5] -2.8%

O/N=C1/CC2(N3CCOCC3)C3CC/C(=N\O)C2CC1(Cc1ccccc1)C3 (centres undefined)
inactive: [1] 2.75% | [2] 17.1% | [3] 27.7% | [4] -11.2% | [5] -10%

CONC(CC(=O)c1ccccc1)c1ccccc1 (centres undefined)
inactive: [1] 23.4% | [2] 5.75% | [3] 2.7% | [4] 14.2% | [5] 5.65%

O=CC(NC(=O)N(CCF)N=O)C(O)C(O)C(O)CO (centres undefined)
inactive: [1] -15% | [2] 2.5% | [3] -15.6% | [4] 1.3% | [5] -44.4%

O=C(O)CCN1CCCS(=O)(=O)C1=O
inactive: [1] 11.8% | [2] -0.35% | [3] 9% | [4] -0.85% | [5] -5.3%

CCN(CC)CCOC(=O)c1ccc(N=Nc2ccc(O)cc2)cc1
inactive: [1] 7.25% | [2] -17.9% | [3] -6.25% | [4] 1% | [5] -5.7%

CC(CCC(=O)O)[C@H]1CCC2[C@H]3C(CC(=O)[C@@]21C)[C@@]1(C)CCC(O)C[C@H]1C[C@@H]3O (some centres undefined)
inactive: [1] -7.75% | [2] 5.9% | [3] -29.4% | [4] -17.1% | [5] -11.7%

O=c1oc2ccccc2cc1-n1nnc2ccccc21
inactive: [1] -2.65% | [2] 18.9% | [3] 2% | [4] 16.1% | [5] 21%

CSCCC(NC(=O)OC(C)(C)C)C(=O)NCCNc1ccc(NCCNC(=O)C(CCSC)NC(=O)OC(C)(C)C)c2c1C(=O)c1ccccc1C2=O (centres undefined)
inactive: [1] 19.4% | [2] -24.2% | [3] 3.85% | [4] -9.5% | [5] -43.3%

O=C(NC12CC3CC(CC(C3)C1)C2)C(=O)c1c[nH]c2ccccc12
inactive: [1] 8.5% | [2] 8.1% | [3] 24.6% | [4] 23.6% | [5] 11.4%

CCc1cc2c(cc1C(=O)CCN1CCCC1)C(C)(C)CCC2(C)C
active: [1] 99.5% | [2] 98.5% | [3] 99.5% | [4] 99.5% | [5] 99.8%

CN(C)CCSC(=Nc1ccccc1)N1CCCCC1
inactive: [1] -32.8% | [2] -9.5% | [3] 30.9% | [4] 8.15%

O=C(O)C(CCl)c1ccccc1 (centres undefined)
inactive: [1] 7.05% | [2] 0.4% | [3] -17.1% | [4] 9.85% | [5] 2.25%

CCCN(CCC)CCc1cc(C(C)=O)n(S(=O)(=O)c2ccc(C)cc2)c1
inactive: [1] -10.2% | [2] 0.3% | [3] 19.6% | [4] -7.35% | [5] 21.4%

O=C1c2ccccc2Cc2ccccc21
inactive: [1] 3.5% | [2] -1.7% | [3] -19.4% | [4] 16.4% | [5] 7.55%

CC1CCCC(CCO)CC1 (centres undefined)
inactive: [1] 11.6% | [2] 6.4% | [3] 0.1% | [4] 15.7% | [5] 6.3%

CCCCNc1nc(C#N)c(N)s1
inactive: [1] 3.6% | [2] -12.7% | [3] 11.3% | [4] 11.7% | [5] 8.55%

CCCCCCCCCCC1OC(C)C(C)O1 (centres undefined)
inactive: [1] 0.4% | [2] -7.3% | [3] -25.1% | [4] -5.5% | [5] 13.2%

O=c1c(Br)nn(C(c2ccccc2)c2ccccc2)c(=O)n1C(c1ccccc1)c1ccccc1
inactive: [1] 23.1% | [2] 10.1% | [3] 15.8% | [4] 3.6% | [5] 13.1%

Cc1ccc(C(c2ccc(C)c(C)c2)C(O)C(O)C(O)CO)cc1C (centres undefined)
inactive: [1] 20% | [2] 0.65% | [3] 12.9% | [4] 6.7% | [5] 8.85%
